High-throughput results from PubChem BioAssay.
CYP2C19 inhib: blocks human cytochrome P450 2C19; CYP2C19 Supersomes, luciferin-H EGE luminescence, 30 min; inhibition, % at 5 µM; actives 21% (n = 96,000);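 active = CYP2C19 inhibition above a set limit at 5 µM in the primary screen, cut at about 50% in these data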
Target sequence (P33261 whole entry, looked up): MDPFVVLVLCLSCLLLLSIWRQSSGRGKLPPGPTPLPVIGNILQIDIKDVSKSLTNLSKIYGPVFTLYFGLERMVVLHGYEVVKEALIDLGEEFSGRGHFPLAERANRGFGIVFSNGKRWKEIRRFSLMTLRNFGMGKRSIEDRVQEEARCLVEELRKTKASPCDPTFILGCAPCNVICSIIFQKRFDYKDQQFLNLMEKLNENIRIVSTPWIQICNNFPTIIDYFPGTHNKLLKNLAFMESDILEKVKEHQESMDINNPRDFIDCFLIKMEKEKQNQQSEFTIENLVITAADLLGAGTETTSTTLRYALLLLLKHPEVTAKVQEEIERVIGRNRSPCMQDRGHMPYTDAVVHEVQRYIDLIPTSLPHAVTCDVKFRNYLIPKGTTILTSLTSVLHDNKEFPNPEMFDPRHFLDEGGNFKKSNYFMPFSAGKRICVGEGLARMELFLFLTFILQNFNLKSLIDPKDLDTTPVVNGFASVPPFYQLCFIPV
CYP2C19 act: increases human CYP2C19 enzyme activity. P33261. recombinant CYP2C19, luciferin-H EGE luminescence; active compounds read high; 0 = fully inhibited enzyme, 1 = untreated enzyme. activation factor at 5 µM. 96,000 tested, under 10 active;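 active = activation factor of at least 2 at 5 µM in the primary screen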
CYP2C9 inh: human CYP2C9 inhibition; actives 20% (n = 96,000); inhibition, % at 5 µM; CYP2C9 Supersomes, luciferin-H conversion, luminescence; P11712; AID 777;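 active = blocking of liver enzyme CYP2C9 beyond about 50% at 5 µM, limit read from the data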
EphB4 ephrin blk: EphB4-ephrin-B2 interaction antagonism; P54760; AID 720; EphB4 LBD / TNYL-RAW-Alexa532 peptide, fluorescence polarization; inhibition, % at 7 µM; actives 0.15% (n = 97,000);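 active = inhibition above the screen-wide mean inhibition plus 3 SD, cut at about 15% in these data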
CYP2C9 activ: increases human cytochrome P450 2C9 activity; P11712; recombinant CYP2C9, luciferin-H conversion, luminescence; active compounds read high; factor 1 = untreated enzyme, 0 = blocked; actives 1.4% (n = 96,000); activation factor at 5 µM;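 active = activation factor of 2 or more for CYP2C9 at a 5 µM dose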
Large screens that a line does not name were inactive. Most compounds without a hit are left out; they make up all but 27% or so of the library.

Cn1c(SCc2ccc(F)cc2)nnc1-c1ccccn1	CYP2C19 inhib 87.6
CCN(CC)S(=O)(=O)c1ccc(C(=O)Nc2cccc(C)c2)cc1	CYP2C19 inhib 55, CYP2C9 inh 55
Cn1c(=O)cc(OCC(=O)Nc2ccccn2)c2ccccc21	CYP2C19 inhib 52.6
CC(C)n1c(-c2ccc(C(C)(C)C)cc2)n[nH]c1=S	none
CCc1ccc(C(=O)NC2CCCCC2)s1	none (no result: EphB4 ephrin blk)
CCOC(=O)c1c(C)[nH]c(C(=O)OCC(=O)N2c3ccccc3CC2C)c1C (configuration not stated)	none
CCCC(c1nnnn1C1CCCC1)N1CCN(C(=O)c2ccco2)CC1 (configuration not stated)	none
O=C(Nc1ccc(Cn2nnc3ccccc32)cc1)c1ccco1	none
O=C(COC(=O)c1ccccn1)Nc1nccs1	none
O=C(O)CCc1nc(-c2ccccc2)no1	none
CCOc1ccc(Cc2nnc(N)s2)cc1OCC	none
CCOC(=O)N1CCC(NC(=O)CN2C(=O)CCSc3ccccc32)CC1	none (no result: EphB4 ephrin blk)
CN(C(=O)COc1cc(=O)n(C)c2ccccc12)c1ccc(Br)cc1	CYP2C9 inh 67.0
CCN(CC)CCCN=Cc1c(O)n(Cc2ccccc2)c(=O)c2ccccc12	none
O=C(CCn1c(SCC(=O)NCc2ccco2)nc2ccccc2c1=O)NCCc1ccccc1	CYP2C19 inhib 77, CYP2C9 inh 85
COC(=O)Oc1c(Br)c(=O)oc2ccccc12	none (no result: CYP2C19 inhib, CYP2C19 act, CYP2C9 inh, CYP2C9 activ)
C=CCOc1c(Br)cc(CNc2nccs2)cc1OC	none (no result: CYP2C19 inhib, CYP2C19 act, CYP2C9 inh, CYP2C9 activ)
COc1ccc(-c2nn(-c3ccccc3)cc2C(=O)NCCCn2ccnc2)cc1	CYP2C19 inhib 95.8, CYP2C9 inh 98.5
C=CCn1c(-c2cccc3ccccc23)n[nH]c1=S	CYP2C19 inhib 92, CYP2C9 inh 52
CCOc1ncccc1C(=O)N(C)CC1COc2ccccc2O1 (configuration not stated)	CYP2C19 inhib 85, CYP2C9 inh 63
Cc1ccnc(NS(=O)(=O)c2ccc(Oc3ccccc3)cc2)c1	CYP2C19 inhib 66.8
CC(C)NC(=O)c1cc(-n2cnnc2)ccc1Cl	none
CCOC(=O)c1c(N)sc(C(O)(C(F)(F)F)C(F)(F)F)c1-c1ccc(Cl)cc1	CYP2C19 inhib 62.5, CYP2C9 inh 86.3
Cc1ccccc1NC(=O)Nc1ccccc1Br	none
COC(=O)c1ccc(NS(=O)(=O)c2ccc(SC)cc2)cc1	none
CCOC(=O)c1cccnc1SCc1cc(=O)n2ccccc2n1	none
O=C(NC1CCN(C(=O)N2c3ccccc3Sc3ccccc32)CC1)c1ccccc1F	none
Cn1c(=O)c2c(ncn2CC(=O)N2CCN(c3ccc(F)cc3)CC2)n(C)c1=O	CYP2C9 inh 78
O=C(NCc1ccco1)C1CCCN1S(=O)(=O)c1ccc2ccccc2c1 (configuration not stated)	CYP2C19 inhib 88
CCOc1ccc(-c2nc(C#N)c(N3CCN(C)CC3)o2)cc1	none
CCC(=O)Nc1cccc(Oc2nc(C)cc(C)c2C#N)c1	none
COc1cc(NS(=O)(=O)c2ccc(N/C=C(\C#N)c3nc4ccccc4o3)cc2)nc(OC)n1	none
CC(=Nc1ccc(C)c(C)c1)C1=C(O)CSC1=O	CYP2C19 inhib 65
COc1ccc(NC(=O)N2CCC(c3nc(-c4cccs4)no3)CC2)cc1	CYP2C19 inhib 69, CYP2C9 inh 55
CC1C2CC(CC1(C)C)N(C(=O)Nc1ccc3nccnc3c1)C2 (configuration not stated)	none
CCCCCCCCC(=O)NC(NC(=S)N1CCOCC1)C(Cl)(Cl)Cl (configuration not stated)	none (no result: CYP2C19 inhib, CYP2C19 act, CYP2C9 inh, CYP2C9 activ)
N#Cc1c(SCC(N)=O)nsc1SCc1ccccc1Cl	none
COc1ccc(NC(=O)CCn2nc(C)cc2C)cc1	CYP2C19 inhib 68 (no result: EphB4 ephrin blk)
O=C(COC(=O)[C@H](Cc1ccccc1)NC(=O)c1ccco1)NCc1ccccc1	CYP2C19 inhib 71, CYP2C9 inh 91
O=C(O)CCC(=O)c1ccc2c(c1)OCCO2	none
CC(=O)c1c(C)n(CC(=O)NCc2ccc3c(c2)OCO3)c2ccccc12	CYP2C19 inhib 75, CYP2C9 inh 59
COc1ccc(C2C(C(=O)N3CCN(c4ccccn4)CC3)CC(=O)N2c2ccc(OC)cc2)cc1 (configuration not stated)	none (no result: CYP2C19 inhib, CYP2C19 act, CYP2C9 inh, CYP2C9 activ)
CN1CCc2c(c3c(n2C)CCN(C)[C@H]3c2ccccc2F)[C@@H]1c1ccccc1F	none
CC(C)C(NS(=O)(=O)c1cccc2nsnc12)C(=O)Nc1nc2ccc(Cl)cc2s1 (configuration not stated)	none
